Screening data deposited in PubChem BioAssay by several laboratories.
MazEF act = activators of E. coli MazEF toxin-antitoxin RNase, primary screen, biochemical, fluorescence, uHTS | activation, % at 20 µM | 350,000 compounds, 0.32% hits | FAM/BHQ RNA-DNA oligo cleavage fluorescence, 5 h | Endoribonuclease toxin MazF (Escherichia coli (strain K12)), P0AE70; in the data active means activation above about 50%
Mtb betalactam = beta-lactam sensitization of Mtb H37Rv, H37Rv; M. tuberculosis H37Rv growth with meropenem, percent inhibition; inhibition, % at 25 µM; 330,000 compounds, 0.27% hits; call rule not given here;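 further: growth measured after seven days incubation then overnight dye step; 0% = bacteria only wells and 100% = bacteria with antibiotic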
RecA splice inh = Mtb RecA intein splicing inhibitors, primary screen, biochemical, fluorescence, HTS | Protein RecA (Mycobacterium tuberculosis (strain ATCC 25618 / H37Rv)), P9WHJ3 | cell-free RecA intein splicing | inhibition, % (no concentration beside the values) | 290,000 compounds, 0.75% hits | AID 2221, 2009; in the data active means inhibition above about 30%;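 further: 0% = vehicle wells and 100% = reference inhibitor control wells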
TcdB GH inh = TcdB glycohydrolase inhibitors, primary screen, biochemical, single point, plate reader | Toxin B (Clostridioides difficile), P18177 | TcdB glycohydrolase enzymatic assay | inhibition, % at 9.99 µM | 350,000 compounds, 0.24% hits | AID 652162, 2013; in the data active means inhibition above about 10%
UGM FP inh = M. tuberculosis UGM enzyme inhibitors, primary screen, biochemical, fluorescence polarization, single point | UDP-galactopyranose mutase (Mycobacterium tuberculosis (strain ATCC 25618 / H37Rv)), … | purified UGM, fluorescence polarization probe displacement | inhibition, % at 10 µM | 320,000 compounds, 0.06% hits; in the data active means inhibition above about 10%, passing the limit was not always enough
Rv3671c inh = Rv3671c serine protease inhibitors, primary screen, biochemical, fluorescence polarization, M. tuberculosis H37Rv. P9WHR9. inhibition, % at 5.96 µM. 320,000 compounds, 0.048% hits; in the data active means inhibition above about 38%;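 further: extracellular domain of Rv3671c used as enzyme; 0% = enzyme with DMSO and 100% = no enzyme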
* hit, by the source's call; i = inactive; . = no result given; + = active, no number; ! = a repeat was not active. Shown are actives, neighbours in structure and some others; about 0.97% of the full set was active somewhere.

SMILES	MazEF act	Mtb betalactam	RecA splice inh	TcdB GH inh	UGM FP inh	Rv3671c inh
CCS(=O)(=O)CCSc1nc2ccccc2s1	-6	-5	-2	.	0	-6
Cc1cc(O)c(CN2CCN(S(=O)(=O)c3cccs3)CC2)cc1C(C)C	-4	36	.	0	-1	-6
COc1ccc(C(CNC(=O)c2oc3ccc(OC)cc3c2C)N2CCCC2)cc1 (configuration not stated)	-6	-6	8	12*	4	1
OCC[C@H]1C[C@H](O)[C@@H](O)[C@@]2(Cc3ccccc3CO2)O1	8	-10	.	14*	1	10
COc1ccc2c3c(n(C)c2c1)[C@@H](CO)N(C(=O)CC1CC1)CC31CN(Cc2nccs2)C1	.	.	.	0	.	.
COc1ccc(C(=O)Nc2c(-c3cccs3)c(=O)c3ccccc3n2C)cc1	-5	2	0	11*	-1	3
O=C(CSc1nnc(-c2ccccc2Cl)o1)Oc1ccc(Br)cc1	-10	-13	61*	.	2	6
COCCN1C(=O)/C(=C/c2ccc(N3CCCC3)cc2)SC1=S	318*	6	0	0	-2	-43
O=C(O)C1C(=O)NCC1c1ccccc1 (configuration not stated)	0	-7	1	24*	-1	-1
O=C1CCCC2=C1Sc1ccccc1N2	-51	-5	-3	10*	-1	6
Cc1cccc(Cn2ncc(Cl)c(Cl)c2=O)c1	-4	98	55*	1	-1	-4
CCOC(=O)C1C(=O)N(C)C2(C)CC1c1ccccc1O2 (configuration not stated)	-2	0	1	.	-2	-14
CC(C)c1[nH]nc2c1C(c1cccc(OC(=O)N3CCOCC3)c1)C(C#N)=C(N)O2 (configuration not stated)	4	-2	45*	.	4	-1
COC(=O)CSc1nnc(C)c(=O)[nH]1	13	2	1	.	3	-2
CN1CCN(c2nc(-c3ccco3)cc(C(F)(F)F)n2)CC1	5	-3	-1	1	1	1
CCCC#Cc1ccc([C@H]2[C@H](CO)N3C(=O)CN(C(=O)c4ccncc4)C[C@@H]23)cc1	.	.	.	0	.	.
Cc1cccc(OCCC(=O)NCC(=O)Nc2cccc(C)c2C)c1	-5	27	-2	19*	-1	-1
C[C@@H]1CN([C@H](C)CO)C(=O)c2cc(NC(=O)CCC(F)(F)F)ccc2O[C@@H](C)CCCCO[C@H]1CN(C)S(C)(=O)=O	.	.	.	-2	.	.
COC(=O)c1ccccc1NC(=O)NCc1ccncc1	114*	2	-4	2	0	-4
O=C(NC1CC2CCCC(C1)N2C(=O)Nc1ccc(Cl)c(C(F)(F)F)c1)C1CC1 (configuration not stated)	4	-12	-1	.	1	-7
CS(=O)(=O)c1ccc(-n2nnc3ccccc32)c([N+](=O)[O-])c1	-20	-4	-3	0	0	-2
C[C@H]1CN([C@@H](C)CO)C(=O)c2cc(C#CC3CCCCC3)cnc2O[C@@H]1CN(C)S(=O)(=O)c1cccc(F)c1	.	.	.	-1	.	.
C[C@H]1CN([C@@H](C)CO)C(=O)c2cc(NS(=O)(=O)c3ccc(Cl)cc3)ccc2O[C@H]1CN(C)CC1CC1	.	.	.	-4	.	.
S=c1[nH]nc2ccccn12	3	.	.	26*	.	.
CN1C(=O)C(Cc2ccccc2)C(=O)N(C)C1=O	-4	.	.	0	.	.
SMILES	MazEF act	Mtb betalactam	RecA splice inh	TcdB GH inh	UGM FP inh	Rv3671c inh
COc1ccc(Nc2nc3ccc(C)cc3cc2C#N)c(OC)c1	139*	6	0	-4	1	-33
Cc1ccc(C(=O)Nc2c(-c3cccs3)c(=O)c3ccccc3n2C)cc1	6	-1	.	.	-1	3
Cc1ccc(O)c(C2=Nc3ccccc3N=C(c3ccco3)C2)c1	82*	2	-1	.	1	-11
Cc1noc(C)c1NC(=O)N(C)C[C@@H]1OCCCC[C@H](C)Oc2ccc(NS(=O)(=O)c3ccc(F)cc3)cc2C(=O)N([C@@H](C)CO)C[C@@H]1C	.	.	.	-1	.	.
O=C(C[C@H]1CC[C@H]2[C@@H](COC[C@H](O)CN2S(=O)(=O)c2ccc(Cl)cc2)O1)N[C@H]1CCN(Cc2ccccc2)C1	.	.	.	-1	.	.
COc1ccc(S(=O)(=O)N2CCOCC2)cc1NC(=O)COC(=O)c1[nH]c(C)c(C(C)=O)c1C	13	-5	.	13*	-1	-6
O=C1NC(c2ccc(-c3ccccc3[N+](=O)[O-])o2)C(C(=O)c2ccc(F)cc2)C(O)(C(F)(F)F)N1 (configuration not stated)	9	14	83*	.	1	-34
COc1ccc(-c2ccc3c(c2)[C@H]2[C@H](CCN2C(=O)CN2CCOCC2)[C@H](CO)N3)cc1	.	.	.	-3	.	.
CC(C)NC(=O)N(C)C[C@H]1Oc2ccc(NC(=O)C3CC3)cc2CC(=O)N([C@@H](C)CO)C[C@@H]1C	.	.	.	0	.	.
CSc1nc(-c2ccc(Cl)cc2)nn1C(=O)c1ccccc1	0	-3	4	-1	2	1
CCC(=O)N1CC2(c3ccccc3)CN(C(=O)CC)CC(c3ccccc3)(C1)C2=O	5	-7	0	-1	3	8
Cc1nc2c(ccc3nc(NC(=O)c4ccc5c(c4)OCCO5)sc32)s1	73*	4	-2	.	-1	-29
CSC1=NSC2=NC(=O)/C(=C\c3coc4ccccc4c3=O)C(=N)N12	i	3	.	-1	-12	-18
O=C(C[C@@H]1CC[C@@H](NC(=O)Nc2ccccc2F)[C@@H](CO)O1)NCc1ccccc1	.	.	.	2	.	.
CN(C)c1ccc(/C=C/c2cccc[n+]2[O-])cc1	-39	-6	.	13*	4	-7
C[C@@H]1CCCCO[C@H](CN(C)S(=O)(=O)c2ccc(F)cc2)[C@H](C)CN([C@H](C)CO)C(=O)c2cc(NS(=O)(=O)c3ccccc3)ccc2O1	.	.	.	-1	.	.
Cc1cccc(S(=O)(=O)N2CCCCN3[C@H](C2)[C@@H](c2ccc(-c4cccnc4)cc2)[C@@H]3CO)c1	.	.	.	-5	.	.
Cc1cc(Nc2cccc([N+](=O)[O-])c2)c2cccc(C)c2n1	9	4	.	2	-1	3
O=C(Cc1ccc(Cl)cc1)NCCc1c[nH]c2ccccc12	3	-2	1	1	-1	-1
COc1cccc(NC(=O)c2ccc(-c3ccc([N+](=O)[O-])cc3)o2)c1	276*	0	4	0	3	-12
COc1ccc(/C=C(/C#N)C(=O)Nc2ccc(O)cc2)cc1C(=O)O	3	-4	45*	18*	-2	-1
COc1cc(/C=N/NC(=O)C2COc3ccccc3O2)ccc1O (configuration not stated)	-4	-6	-2	14*	1	-17
NC(=O)c1nc(C2CCCCC2)nc2c1[nH]c(=O)n2-c1ccc(F)cc1	86*	-4	-2	-1	4	-8
C[C@H](CO)N1C[C@H](C)[C@H](CN(C)C(=O)Nc2ccccc2)Oc2ncccc2C1=O	.	.	.	0	.	.
CC(=O)N1CCC(=NNS(=O)(=O)c2cccc([N+](=O)[O-])c2)CC1	53*	.	.	.	.	.
